From PubChem BioAssay
Tau fibril ThT: tau fibrillization inhibition (ThT binding). recombinant tau K18 P301L, heparin-induced fibrillization, ThT fluorescence. Potency, µM (titrated, usually from 57.4 µM), most hits filed as inhibitors. 2.1% of 270,000 active. AID 1460; note: nearly all actives have a fitted effect of over 55% in size
Target sequence (P10636 561-689 P618L limits assumed): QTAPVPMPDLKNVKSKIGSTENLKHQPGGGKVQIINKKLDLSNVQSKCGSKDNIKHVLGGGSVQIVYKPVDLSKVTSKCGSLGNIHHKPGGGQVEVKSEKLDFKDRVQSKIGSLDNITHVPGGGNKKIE
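K18 P301L tau (15 uM + 0.24 uM Alexa 594-tagged), heparin 20 uM, NaOAc pH 7, 6 h 37 C; ThT 30 uM, 1 h RT, ex 450/em 510 nm.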
NPSR antag: blocks cAMP signaling of the human neuropeptide S receptor | CHO-NPSR cells, cAMP TR-FRET, antagonist mode | Q6W5P4 | AID 1461 | Potency, µM (doses to about 38.3 µM), usual class: inhibitors | 1% of 220,000 active; note: nearly all actives have a fitted effect of over 50% in size
PNC inhibitor: inhibitors of perinucleolar compartment assembly; PC3M PTB-GFP, PNC prevalence imaging, 16 h; active compounds read low; activity change (PNC), negative = inhibition, % at 10 µM; 3.1% of 140,000 active; AID 2417;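 active = readout at or below -70, meaning at least 70% loss of cells showing the perinucleolar compartment, a nuclear body marking cancer cells; inconclusive = readout between -30 and a set limit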
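Read-out is percentage of cells bearing a perinucleolar compartment, from automated 20x imaging of fixed, Hoechst-stained PC3M PTB-GFP cells. Cells were seeded 4 h, then exposed 16 h to compound (23 nl of library stock) in duplicate plates.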
Tau FP inhib: blocks human tau fibril formation measured by polarization | Potency, µM (highest dose often 57.7 µM), usual class: inhibitors | 0.39% of 280,000 active | K18 P301L tau heparin fibrillization, Alexa594 FP, 6 h | P10636; note: nearly all actives have a fitted effect of over 55% in size
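Quantitative HTS format: compounds meet 15 uM recombinant K18 P301L tau and Alexa 594-tau tracer in 100 mM sodium acetate pH 7; 20 uM heparin triggers fibrillization at 37 C over 6 hr; FP gives the signal.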
KDM4E inh: blocks human JMJD2E demethylase activity; B2RXH2; JMJD2E catalytic domain, FDH-coupled NADH fluorescence (FDH is formaldehyde dehydrogenase); Potency, µM (top dose mostly 57.1 µM), usual class: inhibitors; 1.6% of 230,000 active; AID 2147; active = well fitted inhibition curve with a large enough effect, not every such curve was filed as active; inconclusive = small, poorly fitted or top-dose-only effect, or another doubt; inactive = no such curve, though single readings can be large or run the other way; note: nearly all actives have a fitted effect of over 50% in size
Target sequence (B2RXH2 1-337 limits assumed): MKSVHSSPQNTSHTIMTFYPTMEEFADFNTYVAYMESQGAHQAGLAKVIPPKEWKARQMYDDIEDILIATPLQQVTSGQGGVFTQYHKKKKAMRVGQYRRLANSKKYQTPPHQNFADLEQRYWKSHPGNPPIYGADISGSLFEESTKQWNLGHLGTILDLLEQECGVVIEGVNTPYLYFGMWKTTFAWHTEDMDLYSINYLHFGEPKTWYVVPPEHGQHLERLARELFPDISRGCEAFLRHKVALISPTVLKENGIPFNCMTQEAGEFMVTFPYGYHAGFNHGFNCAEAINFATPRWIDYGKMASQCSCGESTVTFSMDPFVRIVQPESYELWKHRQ
Tau fluor cs: counter-screen for tau fibril formation inhibitors. tau K18 P301L (four-repeat tau fragment) Alexa594 fluorescence, heparin fibrillization. Potency, µM (doses to about 57.7 µM). 0.93% of 280,000 active. AID 1463; note: nearly all actives have a fitted effect of over 55% in size
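Human K18 P301L tau (15 uM unlabeled plus 0.24 uM Alexa 594-labeled, final) in 100 mM sodium acetate pH 7 was mixed with compound and 20 uM heparin and incubated 6 hr at 37 C.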
Numbers stand for hits; 0 = inactive; ? = inconclusive; - = not tested or not shown; ! = not active in a repeat; [ ] = remark or other dose. This is a sample that favours compounds with a hit; in the whole collection about 5.1% have one here. Unless noted, calls come from the whole dose curve; as a rule, active = well fitted curve in the direction sought with a large enough effect; inconclusive = small, poorly fitted or top-dose-only effect, or another doubt; inactive = no such curve, though single readings can be large; an effect the other way counts as inactive or inconclusive.

SMILES	Tau fibril ThT	NPSR antag	PNC inhibitor	Tau FP inhib	KDM4E inh	Tau fluor cs
COc1ccc(-c2ccc(C(=S)N3CCN(C(C)=O)CC3)o2)cc1	28µM	0	?	?	?	0
CCOC(=O)c1cc(-c2ccccc2)n(-c2cccc(C(=O)Nc3cccc(SC)c3)c2)c1C	0	-	-	?	-	0
CCCSc1nc2c(cnn2-c2ccc(C)c(C)c2)c(=O)[nH]1	0	0	-95	0	0	0
Cc1sc2nc3c(SC(C)C(=O)O)cc(C(=O)c4ccccc4O)cn3c(=O)c2c1C (stereo not given)	14µM	0	0	0	0	0
COCC(=O)Nc1cc(=O)n(C)c(=O)n1C	?	0	-84	0	0	0
O=C(NCc1ccco1)c1ccc(=O)oc1	0	0	-83	0	0	0
C=CCN1C(=O)/C(=C/c2ccc(O)c(OC)c2)S/C1=N/c1nccs1	?	0	0	0	0	28µM[quencher]
O=C(c1cc2sccc2n1Cc1ccccc1)N1CCCc2ccccc21	0	?	?	0	0	0
CCOc1ccc(Sc2cc(C(=O)NCc3ccccc3Cl)c3ccccc3n2)cc1	0	-	-	0	-	0
COc1ccc(/C=N/NC(=O)c2ccc(CN3C(=O)c4cccc5cccc3c45)cc2)cc1O	?	0	-	0	?	?
CC(C)(C)NC(=O)Cn1c(SCC(=O)N2CCCCCC2)nc2ccccc21	0	0	-92.3	0	0	0
Cc1ccc(C)c(NC(=O)Cn2cc(S(=O)(=O)Cc3cccc(Cl)c3)c3ccccc32)c1	0	-	-	0	-	0
Cc1ccc(-n2ncc3c(NC4CCCCC4)ncnc32)cc1Cl	0	-	-	?	-	?
COc1ccc(-c2nc3c4ccccc4n(CC(=O)N4CCN(c5ccccc5OC)CC4)c(=O)n3n2)cc1	?	-	-	0	-	0
Cc1ccccc1S(=O)(=O)NC1OC(=O)C(Cl)=C1Cl (stereo not given)	28µM	0	0	28µM	0	0
Cc1ccc(C)c(N2CCN(CCCNC(=O)C3COc4ccccc4C3)CC2)c1 (stereo not given)	0	-	-	0	-	0
COc1cc(C(=O)OCc2cc(=O)n3nc(C(C)C)sc3n2)cc(OC)c1OC	?	-	-	?	-	0
CCC(=O)N1CCN(c2nc3c(C)cccc3s2)CC1	?	-	-	0	-	0
CCCCn1c(NS(=O)(=O)c2ccccc2)c(S(=O)(=O)c2ccc(C)cc2)c2nc3ccccc3nc21	?	0	?	0	?	0
COc1ccc(NC(=O)c2ccco2)cc1NC(=O)c1cccs1	0	0	0	0	0	0
COC(=O)CCC(=O)OC1(C)C(=O)C=C2C=C(C3CC3)N(C3CCCCC3)C=C2C1=O (stereo not given)	?	0	-	?	16µM!	0[11.6 µM]
O=C1C2=C(Nc3ccccc3SC2c2ccccc2C(F)(F)F)c2ccccc21 (stereo not given)	?	-	-	13µM	-	?
COc1cc(CN(C(=O)COc2ccc(F)cc2)c2ccccn2)cc(OC)c1OC	0	-	-	0	-	0
O=[N+]([O-])c1cc(C(F)(F)F)ccc1NCCc1c[nH]c2ccc(O)cc12	17.8µM	0	0	0	0	28.2µM[quencher]
Cc1cccc(N(CC(=O)NCCSCc2ccccc2)S(=O)(=O)c2ccccc2)c1C	0	-	-	0	-	0
SMILES	Tau fibril ThT	NPSR antag	PNC inhibitor	Tau FP inhib	KDM4E inh	Tau fluor cs
COc1ccccc1OCC(=O)c1[nH]c(C)c(C(C)=O)c1C	0	0	0	0	0	0
Cc1nn(-c2ccc(F)cc2)c(-n2cccc2)c1C(=O)N1CCN(c2ccc(F)cc2)CC1	0	-	-	0	-	0
COc1ccc(-c2cc(OC(=O)c3ccccc3Cl)c3c(C)oc(C)c3c(=O)c2)cc1OC	?	-	-	0	-	0
N=C1S/C(=C\c2ccc(-c3ccccc3C(=O)O)o2)C(=O)N1c1ccc2c(c1)OCO2	3.5µM	0	-	0	5.6µM	0
CC(=O)Nc1ccn(-c2ccccc2)n1	?	0	-119	0	0	0
Clc1cccc(N/N=C(\Cc2nc3ccccc3[nH]2)c2ccccc2)c1	?	0	0	?	0	7.1µM[quencher]
Cc1ccc2nc(CSc3nnc(NC(=O)COc4ccccc4)s3)cc(=O)n2c1	?	-	-	0	-	0
C/C=C/c1ccc(OCCCCOc2ccccc2F)c(OC)c1	?	0	-125.2	0	0	0
COc1ccc(C)cc1NC(=O)N1CCN(c2cc(-c3noc(C)n3)ccc2C)CC1	0	-	-	0	-	0
O=C(Nc1nnc(COc2ccc(F)cc2)s1)c1cccs1	0	0	?	0	0	0
